In PubChem BioAssay AID1159580 (chemical genetic matrix, 2015):
Where “and” joins values, the source holds several entries; their conditions need not be identical. Equal values may be shown once. Screen size: about 5,500 compounds; about 2,000 (36%) were called active. Roughly 18% stayed inconclusive and do not appear here. No stated cut-off is given here; in the data, active means normalized growth mostly below about 0.91 (no sharp cut-off); inconclusive means no clear call, values can overlap the other calls; inactive means mostly above about 0.92. Some of the results follow.

Test: chemical genetic growth profiling, strain panel (AID 1159580);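 further: tested at 20 µM; growth read once vehicle control cultures reached saturation at 30 °C; 1 = growth at the plate median or of vehicle wells; lower values mean less growth of the strain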
Settings: S. cerevisiae deletion strains, growth OD

Measured: normalized growth

COc1ccc2c(c1)OC[C@@H](Cc1ccc(OC)c(OC)c1)[C@@H]2O
active: locus YDR137W, strain rgp1, active compounds read low 0.802
inactive: locus YAL013W, strain DEP1, active compounds read low 1.01 | locus YAL021C, strain ccr4, active compounds read low 0.999 | locus YAL026C, strain drs2, active compounds read low 1 | locus YAL030W, strain snc1, active compounds read low 0.994 | locus YBL061C, strain skt5, active compounds read low 0.99 | locus YBR009C, strain hhf1, active compounds read low 0.98 | locus YBR021W, strain FUR4, active compounds read low 0.984 | locus YBR023C, strain chs3, active compounds read low 0.998 | locus YBR171W, strain sec66, active compounds read low 0.99 | locus YBR229C, strain ROT2, active compounds read low 1 | locus YBR231C, strain swc5, active compounds read low 1 | locus YBR279W, strain paf1, active compounds read low 1 | locus YCL011C, strain gbp2, active compounds read low 1 | locus YCL016C, strain dcc1, active compounds read low 0.999 | locus YCL029C, strain bik1, active compounds read low 0.988 | locus YCL069W, strain vba3, active compounds read low 0.996 | locus YCR088W, strain abp1, active compounds read low 0.983 | locus YDL005C, strain med2, active compounds read low 0.975 | locus YDL035C, strain GPR1, active compounds read low 0.99 | locus YDL040C, strain nat1, active compounds read low 0.994 | locus YDL074C, strain BRE1, active compounds read low 0.982 | locus YDL101C, strain DUN1, active compounds read low 1.01 | locus YDL134C, strain PPH21, active compounds read low 1 | locus YDL185W, strain tfp1, active compounds read low 0.997 | locus YDL192W, strain arf1, active compounds read low 0.988 | locus YDR001C, strain nth1, active compounds read low 0.998 | locus YDR069C, strain doa4, active compounds read low 0.996 | locus YDR101C, strain arx1, active compounds read low 0.983 | locus YDR150W, strain NUM1, active compounds read low 1 | locus YDR159W, strain sac3, active compounds read low 0.94 | locus YDR162C, strain NBP2, active compounds read low 0.999 | locus YDR195W, strain ref2 0.973 | locus YDR297W, strain sur2, active compounds read low 0.985 | locus YDR318W, strain mcm21, active compounds read low 0.96 | locus YDR334W, strain swr1, active compounds read low 1.01 | locus YDR335W, strain msn5, active compounds read low 1.01 | locus YDR388W, active compounds read low 0.985 | locus YDR392W, strain spt3, active compounds read low 0.91 | locus YDR502C, strain sam2, active compounds read low 0.977 | locus YEL003W, strain gim4, active compounds read low 1 | locus YEL037C, strain rad23, active compounds read low 1.01 | locus YEL061C, strain CIN8 (second series), active compounds read low 1 | locus YEL061C, strain CIN8, active compounds read low 0.999 | locus YER015W, strain faa2, active compounds read low 1 | locus YER016W, strain bim1, active compounds read low 0.986 | locus YER110C, active compounds read low 0.996 | locus YER111C, strain swi4, active compounds read low 0.998 | locus YER155C, strain BEM2 (second series), active compounds read low 0.99 | locus YER155C, strain BEM2, active compounds read low 0.976 | locus YER167W, strain BCK2, active compounds read low 0.958 | locus YFR010W, strain ubp6, active compounds read low 0.998 | locus YGL078C, strain dbp3, active compounds read low 0.996 | locus YGL086W, strain mad1, active compounds read low 0.978 | locus YGL167C, strain pmr1, active compounds read low 0.977 | locus YGL173C, strain kem1, active compounds read low 1 | locus YGL227W, strain vid30, active compounds read low 0.992 | locus YGL240W, strain doc1, active compounds read low 1.02 | locus YGL248W, strain PDE1, active compounds read low 0.996 | locus YGL253W, strain hxk2, active compounds read low 1.02 | locus YGR078C, strain PAC10, active compounds read low 1.01 | locus YGR135W, strain pre9, active compounds read low 0.997 | locus YGR229C, strain SMI1, active compounds read low 0.993 | locus YGR252W, strain gcn5, active compounds read low 0.922 | locus YHR013C, strain ard1, active compounds read low 0.966 | locus YHR027C, strain rpn1, active compounds read low 1.02 | locus YHR030C, strain SLT2, active compounds read low 0.995 and 1.01 | locus YHR079C, strain IRE1 (second series), active compounds read low 0.981 | locus YHR079C, strain IRE1, active compounds read low 1.01 | locus YHR094C, strain hxt1, active compounds read low 0.989 | locus YHR129C, strain ARP1, active compounds read low 0.993 | locus YHR142W, strain chs7, active compounds read low 1.01 | locus YHR200W, strain rpn10, active compounds read low 0.987 | locus YIL066C, strain RNR3, active compounds read low 1 | locus YIL073C, strain SPO22, active compounds read low 0.998 | locus YIL125W, strain kgd1, active compounds read low 0.996 | locus YIR030C, strain dcg1, active compounds read low 0.986 | locus YJL092W, strain hpr5, active compounds read low 0.994 | locus YJL095W, strain BCK1 (second series), active compounds read low 1 | locus YJL095W, strain BCK1, active compounds read low 0.989 and 0.952 | locus YJL115W, strain asf1, active compounds read low 1 | locus YJL129C, strain trk1, active compounds read low 0.94 | locus YJL134W, strain LCB3, active compounds read low 1 | locus YJL154C, strain vps35, active compounds read low 1 | locus YJL164C, strain tpk1, active compounds read low 0.99 | locus YJL166W, strain qcr8, active compounds read low 1.01 | locus YJL168C, strain set2, active compounds read low 0.99 | locus YJL187C, strain SWE1 (second series), active compounds read low 1 | locus YJL187C, strain SWE1, active compounds read low 0.998 | locus YJR043C, strain POL32, active compounds read low 0.953 | locus YJR066W, strain TOR1, active compounds read low 0.975
